The source of these data is PubChem BioAssay.

SMILES strings stand for the structures.

Assay [1] concerns Human papillomavirus type 1a protein E7 (residues 44-93). Briefly: HPV1a E7 fragment binders on microarrays, primary screen, biochemical, small-molecule microarray, residues 44-93, 635 nm fluorescence (AID 1108).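 Note: E7 fragment applied at 1 µg/mL in TBST for 1 h at 4 C; score combines spot fluorescence with its signal to noise ratio.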 As to conditions: small-molecule microarray binding, fluorescence 635 nm; higher = more signal.
Assay [2] in a line: modulators of HCV replicon luciferase signal, primary screen, HCV replication inhibitor project, Huh7 cells, luciferase reporter (AID 1109).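 Note: huh7 hepatoma cells harbouring a luciferase neomycin HCV replicon reporter; luciferase luminescence as measure of HCV replicon replication; test concentration not given here.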 The note with it: 48 h, higher = more signal. In general terms: Replicon systems follow genome replication, usually without infectious particles.
Assay [3] deals with Left-right determination factor 2 (Homo sapiens) (UniProt O00292). Briefly: LEFTY2 binders on small-molecule microarrays, primary screen, biochemical, small-molecule microarray, 635 nm fluorescence scan (AID 1110). As to conditions: LEFTY2 binding, higher = more signal.
Assay [4] deals with Calmodulin-1 (Homo sapiens) (UniProt P0DP23). Kind of assay: CALM1 binders on microarrays, EGTA buffer, profiling panel, biochemical, small-molecule microarray, Cy5-labelled CALM1 (AID 1111).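 Note: labelled calmodulin applied in Tris saline Tween buffer holding calcium plus EGTA and DTT.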 The note with it: Cy5-CALM1 binding fluorescence, higher = more signal.
Assay [5] has the same target. Kind of assay: calcium-bound CALM1 binders on microarrays, profiling panel, artefact control for SMM control-protein annotation, biochemical, small-molecule microarray, Cy5-labelled CALM1, plus calcium (AID 1112).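 Note: score merges spot fluorescence with signal to noise from triplicate slides.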 The note with it: Cy5-CALM1 binding fluorescence, higher = more signal.
A short description of assay [6]: small-molecule microarray binders of probe aWnt5a, primary screen, biochemical, biotinylated probe, 635/667 nm fluorescence (AID 1113).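 Note: score merges 667 nm fluorescence intensity with signal-to-noise per printed feature.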 As to conditions: higher = more signal.
Assay [7] is described as follows: small-molecule microarray binders of probe aShh, primary screen, biochemical, biotinylated probe, 635/667 nm fluorescence (AID 1114).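 Note: probe is biotin-labelled aShh protein from a stem cell growth factor screen; measures binding of labelled protein to compounds printed on the slide; score merges feature fluorescence at 667 nm with signal-to-noise.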 The note with it: higher = more signal.
A short description of assay [8]: small-molecule microarray binders of probe aNog, primary screen, biochemical, biotinylated probe, 635/667 nm fluorescence (AID 1115).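 Note: probe is biotinylated aNog protein used at 0.15 µg/mL for 1 h at 4 C; z-score combines 667 nm fluorescence of each spot with its signal to noise.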 The note with it: higher = more signal.
Assay [9] deals with Torsin-1A-interacting protein 1 (Homo sapiens) (UniProt Q5JTV8). Briefly: LAP1 binders from COS7 cell lysate, primary screen, small-molecule microarray, 635/667 nm fluorescence (AID 1116). The note with it: COS7-hLAP1 lysate binding, 635 nm fluorescence, higher = more signal.
Assay [10] concerns the target Alpha-bungarotoxin (Bungarus multicinctus) (UniProt P60615). Briefly: alpha-bungarotoxin binders on microarray, profiling panel, artefact control for SMM control protein annotation, biochemical, small-molecule microarray, Alexa647 label, 635/667 nm fluorescence (AID 1117). The note with it: alpha-BTX-A647 binding fluorescence, higher = more signal.

Chain of Left-right determination factor 2 (Homo sapiens) (O00292 whole entry, looked up): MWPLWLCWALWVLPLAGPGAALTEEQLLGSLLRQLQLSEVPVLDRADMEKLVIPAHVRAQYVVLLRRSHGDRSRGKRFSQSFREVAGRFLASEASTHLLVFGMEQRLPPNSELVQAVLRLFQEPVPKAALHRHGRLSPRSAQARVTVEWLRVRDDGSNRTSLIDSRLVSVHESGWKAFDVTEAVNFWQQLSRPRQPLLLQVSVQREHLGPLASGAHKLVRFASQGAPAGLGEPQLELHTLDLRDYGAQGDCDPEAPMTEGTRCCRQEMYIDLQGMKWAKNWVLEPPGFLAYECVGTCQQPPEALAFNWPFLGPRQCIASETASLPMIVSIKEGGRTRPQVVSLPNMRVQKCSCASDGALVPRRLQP
Chain of Torsin-1A-interacting protein 1 (Homo sapiens) (Q5JTV8 whole entry, looked up): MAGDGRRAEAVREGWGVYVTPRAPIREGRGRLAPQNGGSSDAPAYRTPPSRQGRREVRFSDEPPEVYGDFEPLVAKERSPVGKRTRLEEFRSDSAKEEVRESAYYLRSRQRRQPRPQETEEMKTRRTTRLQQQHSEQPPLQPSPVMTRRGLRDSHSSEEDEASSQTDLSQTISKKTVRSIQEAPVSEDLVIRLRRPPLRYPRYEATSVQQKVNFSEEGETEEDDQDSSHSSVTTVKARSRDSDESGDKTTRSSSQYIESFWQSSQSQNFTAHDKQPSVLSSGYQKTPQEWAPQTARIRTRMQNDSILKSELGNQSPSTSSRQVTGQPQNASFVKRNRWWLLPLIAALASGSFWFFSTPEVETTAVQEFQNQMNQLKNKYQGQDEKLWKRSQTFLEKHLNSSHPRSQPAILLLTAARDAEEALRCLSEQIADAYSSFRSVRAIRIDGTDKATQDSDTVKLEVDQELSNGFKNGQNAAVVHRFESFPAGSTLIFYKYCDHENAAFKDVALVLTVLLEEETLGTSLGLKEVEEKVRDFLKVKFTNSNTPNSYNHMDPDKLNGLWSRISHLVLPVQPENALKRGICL
Chain of Alpha-bungarotoxin (Bungarus multicinctus) (P60615 whole entry, looked up): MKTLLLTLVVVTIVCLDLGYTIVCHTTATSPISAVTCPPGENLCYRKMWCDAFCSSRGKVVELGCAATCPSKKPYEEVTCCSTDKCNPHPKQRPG

With `COc1ccc([Si](C)(C)[C@@H]2[C@@H](CCO)O[C@]3(C(=O)N(Cc4ccccc4)c4ccc(N5C(=O)c6ccccc6Oc6ccccc65)cc43)[C@H]2C)cc1`, the composite z-score was -0.175 in assay [1]; -0.75 in assay [3]; 0.417 in assay [4]; 0.925 in [5]; -0.208 in assay [6]; -0.0605 in assay [7]. For the same compound, the composite z-score was -0.0541 in [8], -0.361 in assay [9] and 0.367 in assay [10]. For the same compound, the z-score in [2] is -4.15.

`CN(C)C(=O)[C@]1(Cc2ccccc2)N=C(c2ccc(OCCCO)cc2)O[C@@H]1c1ccccc1`: the composite z-score in [1] was 1.49; in assay [3], -0.0054; in assay [4], 1.25; in assay [5], 0.529; in assay [6], 0.0317; in assay [7] it was -0.214. The composite z-score is 1.43 in [8], 1.8 in assay [9] and 0.917 in assay [10]. Besides, the z-score in assay [2] was -1.88.

For the compound `COC(=O)C(CC#Cc1ccc2c(c1)[C@]1(C(=O)N2)[C@H](c2ccc(O)cc2)N2[C@H](c3ccccc3)[C@H](c3ccccc3)OC(=O)[C@H]2[C@@H]1C(=O)N1CCc2cc(OC)c(OC)cc2C1)C(=O)OC`, the composite z-score in assay [1] is 0.85; in assay [3], 0.737; in assay [4], 0.267; in assay [5], -0.521; in assay [6] it was 0.324; in assay [7], 0.383. In addition, the composite z-score is -0.23 in assay [8], 1.25 in assay [9] and 1.55 in assay [10]. Moreover, the z-score in assay [2] was -0.163.

On to `CCN(CC)c1ccc(N2CC=CC34O[C@@H]5C=CCOC(=O)[C@@H]5[C@H]3C(=O)N(CCCO)[C@@H]4C2=O)cc1` (stereo not given in full), for which the composite z-score in assay [1] was 0.295; in assay [3], -0.934; in assay [4], -1; in [5], 0.319; in assay [6], -0.124; in [7], 0.258. Also, the composite z-score is 0.223 in assay [8], 0.0016 in assay [9] and -1.57 in [10]. Further, in assay [2], the z-score is -0.427.

Take `COc1ccc(CCNC(=O)[C@@]2(C)c3ccccc3C(=O)N(Cc3cc(C(F)(F)F)cc(C(F)(F)F)c3)[C@H]2c2ccc(CO)cc2)cc1`: the composite z-score in assay [1] is 1.28; in assay [3], 0.0779; in assay [4] it was 1.33; in [5], -0.228; in assay [6], -0.152; in [7], -0.0669. Moreover, the values for the composite z-score in [8], in assay [9] and in assay [10] were 0.242, 0.548 and -0.183, respectively. In [2], the z-score is -2.25.

On to `COc1cccc(OC)c1C(=O)O[C@H]1[C@@H]2OC(=O)[C@H](Cc3cccc(Br)c3)C/C=C/C[C@@H](Cc3cccc(Br)c3)C(=O)O[C@H]2[C@@H](OC)O[C@@H]1CO`, for which the composite z-score in assay [1] was 0.479; in assay [3], 0.309; in [4], -0.108; in [5], -0.0545; in assay [6] it was -0.0869; in [7] it was 0.111. Moreover, the composite z-score came to 0.113 in assay [8], 0.482 in assay [9] and 0.528 in [10]. For the same compound, in assay [2], the z-score was -2.37.

Consider `CN1C(=O)C2C=CC(C(O)c3ccc(-c4ccccc4)s3)N(Nc3ccccc3)C2C1=O` (stereo not given), for which the composite z-score in [1] is 0.965; in assay [3], 0.0874; in assay [4], 1.41; in assay [5], 0.186; in assay [6] it was -0.0103; in [7], 0.296. The composite z-score in assay [8] worked out at 1.49; in [9] it was 1.07; in [10] it was 2. Also, the z-score in assay [2] was -0.593.

For `CO[C@H]1O[C@H](CO)[C@@H](OC(=O)Nc2ccc3c(c2)OCO3)[C@@H]2OC(=O)[C@@H](Cc3ccccc3)C/C=C/C[C@H](Cc3ccccc3)C(=O)O[C@@H]12`, the composite z-score in [1] was 1.37; in assay [3], 0.0694; in assay [4], 0.929; in [5], -0.728; in assay [6], 0.0533; in assay [7], 0.149. Besides, the composite z-score in assay [8] was found to be 1.09; in [9], 0.0909; in assay [10] it was 0.732. The z-score in assay [2] is -2.54.

As to `COC(=O)[C@@]1(Cc2ccccc2CN=[N+]=[N-])COC(c2ccc(OCCCO)cc2)=N1`, the composite z-score is -0.273 in [1]; -2.75 in assay [3]; -0.759 in assay [4]; 0.0354 in [5]; -0.292 in assay [6]; 1.69 in assay [7]. Besides, the composite z-score in [8] was 0.199; in assay [9], 0.202; in [10] it was 3.02. Moreover, the z-score in assay [2] was -0.221.

On to `C[C@@H](OCc1ccccc1)C1NC(=O)[C@@]23C(=O)N[C@@H](Cc4ccccc4)C2[C@H](C)[C@@]2(C)O[C@H]2C3/C=C/C/C=C\CNC(=O)[C@H](Cc2ccccc2)NC1=O` (stereo not given in full), for which the composite z-score was -0.677 in assay [1]; 0.226 in assay [3]; -0.629 in assay [4]; -1.15 in [5]; -0.035 in assay [6]; -0.304 in assay [7]. The composite z-score was -0.289 in [8], 0.252 in [9] and -0.753 in assay [10]. In [2], the z-score is -0.963.

Consider `COC(=O)C1(CC(C)C)C=C2C(=C(C(C)C)C(=O)C2C)CN1` (stereo not given), for which the composite z-score in assay [1] was -0.57; in [3], -0.975; in [4], 0.228; in assay [5], 1.07; in assay [6] it was -0.0403; in [7], 0.171. Also, the composite z-score is 0.595 in assay [8], 0.187 in assay [9] and -0.77 in assay [10]. The z-score in assay [2] was -0.193.

Regarding `C=CCC(OC(C)=O)[C@@H]1[C@@H](N(Cc2ccc(-c3ccccc3)cc2)C(=O)c2ccc(-c3ccccc3)cc2)c2cc(OCCCO)ccc2N1C(=O)c1ccc2ccccc2n1` (stereo not given in full), the composite z-score in [1] was 0.0942; in assay [3], 0.108; in assay [4], 0.19; in [5], 0.531; in assay [6] it was -0.184; in assay [7], -0.214. In addition, the composite z-score is -0.335 in [8], 0.276 in assay [9] and -0.282 in assay [10]. Besides, the z-score in assay [2] is -0.0356.

On to `C=CCC(OC(C)=O)[C@@H]1[C@@H](N(Cc2cccc3ccccc23)C(=O)c2ccc(-c3ccccc3)cc2)c2cc(OCCCO)ccc2N1C(=O)c1ccc2ccccc2n1` (stereo not given in full), for which the composite z-score is 0.237 in [1]; 0.258 in assay [3]; 0.249 in assay [4]; 0.979 in assay [5]; -0.0685 in assay [6]; 0.158 in assay [7]. The composite z-score in [8] is -0.278; in [9] it was 0.529; in [10] it was -0.0098. In addition, the z-score in [2] is 0.15.
